# Measured values from PubChem BioAssay (EPA / NIEHS).
# Some compounds were tested as several samples or in several runs, with calls that do not always agree. Active and inactive are the calls of the source. The calls were made as follows: active = hit-call score of the fitted dose curve at least 0.9, where 1 is the maximum; inactive = score below 0.9.
# Experiment: BSK_SAg_PBMCCytotoxicity: PBMC Cytotoxicity Assessment in the BioMAP Diversity Plus: SAg Assay (AID 2283093);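 also: fitted both ways against DMSO so a hit may be loss or gain of signal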
# Conditions: primary human HUVEC with PBMC
# Method: BSK_SAg is a cell-based, multiplexed-readout assay that uses umbilical vein endothelium and peripheral blood mononuclear cells, a human vascular primary cell co-culture, with measurements taken at 24 hours after chemical dosing in a 96-well plate.BSK_SAg_PBMCCytotoxicity is an assay component measured in the BSK_SAg assay. It measures Alamar blue related to cell death using Alamar Blue Reduction technology.Data from the assay component BSK_SAg_PBMCCytotoxicity was analyzed into 1 assay endpoint. This assay endpoint, BSK_SAg_PBMCCytotoxicity, was analyzed with bidirectional fitting relative to DMSO as the negative control and baseline of activity. Using a type of viability reporter, gain or loss-of-signal activity can be used to understand changes in the viability. Furthermore, this assay endpoint can be referred to as a secondary readout, because this assay has produced multiple assay endpoints where this one serves a viability function. To generalize the intended target to other relatable targets, this assay endpoint is annotated to the cell cycle intended target family, where the subfamily is cytotoxicity.
# The levels of cell surface (or secreted, indicated by the prefix "s") biomarker endpoints were measured by ELISA. Overt cytotoxicity to cells in confluent adherent cultures (all systems other than the BT system) was assessed by measuring total protein levels using sulforhodamine B (SRB) staining in parallel cultures at the time of biomarker measurements, indicated as SRB endpoints. For proliferation assays for adherent cell types, individual cell types are cultured at sub-confluence and relative cell numbers quantified by SRB staining at time points optimized for each system (48 h: 3C and CASM3C systems; 72 h: BT and HDF3CGF systems; 96 h: SAg system). SRB was performed by staining cells with 0.1% SRB after fixation with 10% TCA and reading wells at 560 nm.Viability and proliferation of PBMC (T cells) was quantified by Alamar Blue reduction for the SAg and BT systems. For PBMC viability (referred to as PBMC Cytotoxicity within the assay endpoint names), cells were plated (75,000/well in a 96-well plate) and then chemical samples added for 1 h before addition of activators, SEB and TSST-1 (20 ng/mL final concentration each). Cells were incubated for 90 h. Then, Alamar Blue (20 uL/well) (Invitrogen, Cat DAL1100) was added for 6 h, and the plates were read with a fluorescence microplate reader at 546/580 nm (excitation/emission). For PBMC proliferation, cells were plated and activated as above but incubated for only 16 h prior to addition of Alamar Blue. Plates were read after 6 h.
SMILES,outcome,AC50
C1N2CN3CN1CN(C2)C3,inactive,
CCN(C(=O)c1cc(C)cc(OC[C@H](C)Nc2ccncc2)c1)C(C)C,inactive,
C=CC(=C)CCC=C(C)C,inactive,
C=CCCCCCCCCC(=O)O,inactive,
CCCCCCCCCCCCCCCO,,30.7 µM (active)
CCOCCOCCOCCO,inactive,
Cn1cnc([N+](=O)[O-])c1Sc1ncnc2nc[nH]c12,inactive,13.7 µM (active)
COC(=O)CC(=O)OC,inactive,
O=C(CCCCCCCCc1cccnc1)N1CCC(C=C(c2ccccc2)c2ccccc2)CC1,,10.3 µM (active)
CC(C)CCCCCCOC(=O)c1ccc(C(=O)OCCCCCCC(C)C)c(C(=O)OCCCCCCC(C)C)c1,inactive,
CCOC(=O)c1ccc(C2CCC(NC[C@H](O)COc3ccc(O)c(NS(C)(=O)=O)c3)CC2)cc1 (stereo not given in full),,20.6 µM (active)
Cc1ccc(N)cc1O,,9.99 µM (active)
CC(O)CN(CCN(CC(C)O)CC(C)O)CC(C)O (stereo not given),inactive,
CC(C)CC(C)(O)C#CC(C)(O)CC(C)C (stereo not given),inactive,
CCCCCCCCCCCCc1ccccc1,inactive,
COc1ccc(/C=C/S(=O)(=O)NC(=O)c2ccc(C)cc2Cl)cc1,inactive,
CC(C)(O)c1coc(S(=O)(=O)NC(=O)Nc2c3c(cc4c2CCC4)CCC3)c1,inactive,
O=C1CCCCCN1,inactive,
Nc1nc2ncc(CNc3ccc(C(=O)N[C@@H](CCC(=O)O)C(=O)O)cc3)nc2c(=O)[nH]1,inactive,
Nc1ccc(Nc2ccccc2)cc1,,5.36 µM (active)

SMILES,outcome,AC50
O=P(OC(CCl)CCl)(OC(CCl)CCl)OC(CCl)CCl,inactive,
Cn1c(=O)c2c(ncn2C)n(C)c1=O,inactive,
Clc1nc(Cl)c(Cl)c(Cl)c1Cl,inactive,
CCCCC(CC)COC(=O)CCCCCCCCC(=O)OCC(CC)CCCC (stereo not given),inactive,
CC(C)=CCC/C(C)=C/CO,inactive,
O=c1n(CC2CO2)c(=O)n(CC2CO2)c(=O)n1CC1CO1 (stereo not given),inactive,
O=C(O)CCN(C1(C(=O)NO)CCCC1)S(=O)(=O)c1ccc(Oc2ccc(F)cc2)cc1,inactive,
C[C@](N)(Cc1ccc(O)c(O)c1)C(=O)O,,10.8 µM (active)
O=C(OC[C@H]1O[C@@H](OC(=O)c2cc(O)c(O)c(OC(=O)c3cc(O)c(O)c(O)c3)c2)[C@H](OC(=O)c2cc(O)c(O)c(OC(=O)c3cc(O)c(O)c(O)c3)c2)[C@@H](OC(=O)c2cc(O)c(O)c(OC(=O)c3cc(O)c(O)c(O)c3)c2)[C@@H]1OC(=O)c1cc(O)c(O)c(OC(=O)c2cc(O)c(O)c(O)c2)c1)c1cc(O)c(O)c(OC(=O)c2cc(O)c(O)c(O)c2)c1,inactive,
CCOC(=O)CC(CC(=O)OCC)(OC(C)=O)C(=O)OCC,inactive,
CN(C)c1ccc(N=NS(=O)(=O)O)cc1,inactive,
CC1(C)C(=O)N(Br)C(=O)N1Br,inactive,
COC(=O)c1ccccc1O,inactive,
COCCOc1cc2cc(C(=O)NC3CCN(C(C)C)CC3)n(CC(=O)Nc3ccc(Cl)cn3)c2cn1,inactive,
NC(=O)NO,inactive,
CC(C)=CCCC(C)=CC=O,inactive,
CNS(=O)(=O)c1cc(C(=O)N2CCC(CCN3C4CCC3CC(n3c(C)nc5ccccc53)C4)(c3cccc(F)c3)CC2)c(Cl)cc1F (stereo not given),,12.6 µM (active)
CC1=CC(=O)CC(C)(C)C1,inactive,
Cn1c(=O)cc(Oc2ccc(F)cc2F)c2cnc(NCC(C)(C)O)nc21,inactive,
